# Source: ChEMBL document CHEMBL3433997, “St. Jude Leishmania screening dataset” (2016)
# Biological target: Hexose transporter 1 (Plasmodium falciparum) (UniProt O97467)
# Test: ST_JUDE_LEISH: Cytotoxicity at 2uM final concentration against transgenic Leishmania Mexicana promastigotes LmPfHT that are glucose transport deficient and complemented with the Plasmodium falciparum hexose transporter. Activity is measured by DNA content using SYBR green in vitro
# Format: functional
row,Structure (SMILES),inhibition [%]
1,COc1ccc(NC(=O)C2CCN(CCCCCNC(=O)/C=C/c3ccc(Cl)c(Cl)c3)CC2)cc1,2.22
2,COc1cc2nc(N3CCN(C(=O)c4cccc(I)c4)CC3)nc(N)c2cc1OC,3.9
3,CC(CN1CCN(C)CC1)C(=O)Nc1ccc(-c2ccc(-c3nc4ccccc4[nH]3)s2)cc1 (configuration not stated),5.15
4,N#Cc1ccccc1Sc1ccccc1C(=O)Nc1ccc2ccccc2n1,11.5
5,Oc1c(Cl)cc(Nc2nccc(Nc3ccc(Oc4ccccc4)cc3)n2)cc1Cl,4.44
6,O=C(Nc1ccncc1)c1cc(C(=O)Nc2ccncc2)cc([N+](=O)[O-])c1,-3.19
7,Nc1nc(N)c2cc(C#Cc3ccc(-c4ccccc4)cc3)ccc2n1,10.9
8,Cc1cccc2nc(-c3cccc(-c4cccc(NC(=O)c5csnn5)c4)c3)[nH]c12,1.69

# Biological target: Glucose transporter (Leishmania mexicana) (UniProt O61059)
# Test: ST_JUDE_LEISH: Cytotoxicity at 2uM final concentration against transgenic Leishmania Mexicana promastigotes LmGT2 that are glucose transport deficient and complemented with the L. Mexicana glucose transporter 2. Activity is measured by DNA content using SYBR green in vitro
# Format: functional
row,Structure (SMILES),inhibition [%]
1,CNC(=O)c1cnc(Nc2ccc(N3CCN(C)CC3)cc2)nc1Nc1ccccc1OC,3.41
2,Oc1ccc(Cl)cc1-c1cc(C(F)(F)F)nc(-c2ccccc2)n1,8.28
3,O=[N+]([O-])c1ccc(C2=NN(S(=O)(=O)c3c(Cl)cc(Cl)cc3Cl)CCCC2)cc1,-0.34
4,Cc1cc(CNC(=O)c2ccc(-c3ccc(-c4nc5cc(C(F)(F)F)ccc5[nH]4)s3)cc2)on1,1.12
5,Cc1ccc(-c2cnc3[nH]cc(-c4ccc(C(=O)O)c(C)c4)c3c2)cc1C,1.64
6,N#Cc1cccc(NC(=O)NC2CCN(CCCCCNC(=O)C3CC3c3ccc(Cl)c(Cl)c3)CC2)c1 (configuration not stated),1.85
7,O=C(Nc1cccc(CN2CCN(Cc3ccc(O)cc3)CC2)c1)c1ccc(Cl)c(Cl)c1,2.47
8,O=C(NCCc1ccccc1)N(Cc1cccc(-c2ccc(CNC3CCCC3)cc2)c1)C1CCN(Cc2ccccc2)CC1,11.2
9,CCCNC(=O)Nc1cc2cc(-c3ccc(CN4CCCC4)cc3)ccc2n2c(C)nnc12,-1.87
10,Cc1cccc2nc(-c3ccc(-c4ccc(CN5CCN(C6CCN(C)CC6)CC5)cc4)s3)[nH]c12,-2.96
11,CC(C)CCNCc1ccc(OCc2cccc(C(=O)Nc3ccccc3)c2)c(I)c1,1.47
12,Fc1ccc2[nH]c(-c3ccc(-c4ccc(CNCc5ccccc5)cc4)cc3)nc2c1,6.7
13,Nc1nonc1-c1nc2c(-c3cccc(Cl)c3)nccc2n1CCCNC(=O)Cc1ccc(Cl)cc1,0.42
14,Cc1cc(O)c2c(c1)OC(C)(C)C=C2C1=CCN(Cc2ccccc2)CC1,5.88
15,Nc1c(Cl)cc(C(O)CNCCCCCOCCc2ccc3occc3c2)cc1Cl (configuration not stated),1.96
16,CC(=O)Nc1ccc(Nc2c3ccccc3nc3ccccc23)cc1,0.02
17,Cc1nc(-c2cccc3c(NC(=O)N4CCc5cc6nccc(N7CCN(C)CC7)c6cc54)cccc23)no1,-0.68
18,O=C(C=Cc1ccc(Cl)c(Cl)c1)NCCCCCN1CCC(CCNS(=O)(=O)c2ccc(F)cc2)CC1,4.55
19,COc1ccc(CN(C)CCCOc2ccc(NC(=O)c3cccc4c(=O)c5cccc(C)c5[nH]c34)cc2)cc1OC,3.39
20,CCOc1ccccc1NC(=O)C(Sc1nc(C)cc(C)c1C#N)c1ccccc1 (configuration not stated),6.45

row,Structure (SMILES),inhibition [%]
1,N=C(N)c1ccc(-c2cc3ccc(C(=N)N)cc3[nH]2)cc1,52.2
2,COc1ccc(CNC2CCN(C)CC2)cc1-c1ccc(S(=O)(=O)NC2CCC2)s1,0.46
3,CCCc1ccc(C(=O)N2C(c3nccs3)C(C(N)=O)CC2(CC(C)C)C(=O)O)cc1 (configuration not stated),0.37
4,CN(C)C(CNC(=O)c1cc(-c2ccncc2)c(-c2ccc(NC(=O)Nc3cccc(F)c3)cc2)o1)c1ccccc1 (configuration not stated),0.6
5,Fc1ccc2[nH]c(-c3cccc(-c4ccc(CNCC5CCCO5)cc4)c3)nc2c1 (configuration not stated),-1.42
6,COc1cc2nc(N3CCC(CNCc4ccc(-c5ccc(C(F)(F)F)cc5)cc4)CC3)nc(N)c2cc1OC,110
7,O=[N+]([O-])c1cccc(-c2nc3cc(C4=NC5CCCCC5N4)ccc3[nH]2)c1 (configuration not stated),1.26
8,COc1cc(N(Cc2ccccc2C)S(=O)(=O)Cc2ccccc2[N+](=O)[O-])c(OC)cc1Cl,3.39
9,N#Cc1ccc(CNCCCCCCCNCc2ccc(-c3ccccc3)cc2)cc1,5.28
10,COc1cc(NC(=O)c2sc(-c3ccc(Cl)cc3)cc2NC(=O)c2ccncc2)ccc1OCCN1CCCC1,0.97
11,CC(C)(C)c1ccc2oc(=O)n(C3CCN(C(=O)c4ccc([N+](=O)[O-])o4)CC3)c2c1,0.29
12,COc1ccc(NC(=O)C2CCN(CCCCCNC(=O)/C=C/c3ccc(Cl)c(Cl)c3)CC2)cc1,2.85
13,COc1cc2nc(N3CCN(C(=O)c4cccc(I)c4)CC3)nc(N)c2cc1OC,-0.04
14,CC(CN1CCN(C)CC1)C(=O)Nc1ccc(-c2ccc(-c3nc4ccccc4[nH]3)s2)cc1 (configuration not stated),3.56
15,N#Cc1ccccc1Sc1ccccc1C(=O)Nc1ccc2ccccc2n1,7.12
16,Oc1c(Cl)cc(Nc2nccc(Nc3ccc(Oc4ccccc4)cc3)n2)cc1Cl,1.16
17,O=C(Nc1ccncc1)c1cc(C(=O)Nc2ccncc2)cc([N+](=O)[O-])c1,-0.41
18,Nc1nc(N)c2cc(C#Cc3ccc(-c4ccccc4)cc3)ccc2n1,2.06
19,Cc1cccc2nc(-c3cccc(-c4cccc(NC(=O)c5csnn5)c4)c3)[nH]c12,-0.76
